Screens (PubChem BioAssay)
TDP43 rescue = qHTS of TDP-43 Inhibitors. AID 652104, 2013. TDP-43 expressing yeast growth rescue, BacTiter-Glo, 24 h. Potency, µM (top dose mostly 46.1 µM), for the others: at the highest dose growth rescue (activation), most hits filed as activators. 1.8% of 410,000 active; note: % of control where 0% means no effect; nearly all actives have a fitted effect of over 50% in size
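Yeast expressing TDP-43 (pregrown in raffinose, seeded at OD600=0.02 in galactose medium) exposed to compounds 24 hr at 30 deg C. Growth read by BacTiter-Glo luminescence; rescue of toxicity appears as increased signal.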
FUS suppressor = qHTS for Suppressors of FUS Proteinopathy: Primary screen using FUS-linked yeast assay | S. cerevisiae FUS-expressing, growth rescue, OD600, 24 h | AID 1347120, 2019 | 0.24% of 390,000 active | Potency, µM (doses to about 76.6 µM), hits mostly activators;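 note: plate controls were DMSO vehicle for no effect and reference control for full effect; nearly all actives have a fitted effect of over 55% in size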
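Quantitative HTS measuring growth restoration of FUS-toxic yeast. Galactose-induced cells (OD 0.005) were exposed 24hr at 30C to compounds at several concentrations, then absorbance at 600 nm was recorded.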
Abeta yeast res = qHTS for compounds that reverse cellular toxicity of Amyloid beta (A-beta) peptide in yeast: Primary Screen; AID 1347071, 2019; yeast expressing A-beta42, growth rescue, OD600, 48 h; response scale: 0% DMSO, 100% iron-clioquinol control; Potency, µM (series often up to 46.1 µM), most hits filed as activators; 0.063% of 410,000 active; note: nearly all actives have a fitted effect of over 55% in size
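Yeast growth medium received pinned compounds, then yeast cells expressing toxic A-beta were added; plates incubated at 30 C for 48 hr. Growth read as absorbance at 600 nm, normalized to DMSO and equimolar FeCl3 plus clioquinol controls.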
aSyn rescue = qHTS of alpha-syn Inhibitors; Yeast expressing alpha-synuclein, growth rescue, BacTiter-Glo, 24 h; Potency, µM (series often up to 46.1 µM), for the others: at the top dose growth rescue (activation), usual class: activators; 0.14% of 370,000 active; AID 652106, 2013; note: % of control where 0% means no effect; nearly all actives have a fitted effect of over 65% in size
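Screening used galactose-induced yeast with toxic alpha-synuclein levels, exposed to compound for 24 hr at 30 deg C. Cell growth, read with BacTiter-Glo luminescence, gave the measured signal.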
Numbers without * were called inactive; i = inactive; ? = inconclusive; . = no result shown. Hits are enriched below; roughly 2.1% of the tested compounds scored in any of these assays. Calls come from the whole dose curve; as a rule, active = well fitted curve in the direction sought with a large enough effect; inconclusive = small, poorly fitted or top-dose-only effect, or another doubt; inactive = no such curve, though single readings can be large; an effect the other way counts as inactive or inconclusive. Potency is the fitted concentration of half-maximal effect.

SMILES	TDP43 rescue	FUS suppressor	Abeta yeast res	aSyn rescue
C=CCNc1nc(Nc2ccc(OC)cc2)nc(OC)n1	20µM*	i	i	-14.9%
COC(=O)c1sc(NC(=O)COc2c(C)cccc2C)nc1C	20µM*	i	i	9.7%
CC(=O)Nc1ccc(C=CC=Cc2cccc([N+](=O)[O-])c2)cc1	14.1µM*	.	i	-51.5%
Cc1cccc(NC(=S)NCc2ccco2)n1	?	i	12.6µM*	0.9%
Cc1cc(C)cc(N2C(=O)CSC23C(=O)N(CC(=O)Nc2ccc(F)cc2F)c2ccccc23)c1 (configuration not stated)	25.9%	i	i	0.0%
COc1ccc(-c2cn3c(C)c(C(=O)N4CCN(c5ccc(F)cc5)CC4)sc3n2)cc1	1.7%	i	i	1.5%
COc1ccc(CC(=O)NO)cc1	.	.	.	-7.2%
COc1ccc(C(=O)NCCSCc2cccc(Cl)c2)cc1OC	20µM*	i	i	7.3%
CCCCCCSc1nsc(NC(C)=O)n1	?	i	i	2.3%
COc1ccc(CNC(=O)C(c2ccc(C)cc2)N(Cc2cccs2)C(=O)c2ccc3c(c2)OCCO3)cc1 (configuration not stated)	-22.7%	5.01µM*	i	-6.0%
O=C(C[n+]1cc(-c2ccccc2)n2c1CCC2)Nc1nc(-c2ccccc2)cs1	16.1%	.	i	1.0%
CCOc1cccc(NC(=O)C2CC(=O)N(C)C(=Nc3ccc(OC)cc3)S2)c1 (configuration not stated)	22.1%	i	i	4.7%
COc1ccc([C@H]2CC(=O)C=C(c3ccc(C)c([N+](=O)[O-])c3)C2)cc1	35.5µM*	?	i	2.1%
COc1ccc2nc3oc(C(=O)N4CCCCC4)cc3cc2c1	?	i	i	-6.5%
O=C(CSCc1ccc(F)cc1)Nc1nc2c(s1)CCCC2	14.1µM*	i	i	12.0%
Cc1nc(Nc2cccc(Cl)c2)c2oc3ccccc3c2n1	15.8µM*	i	i	-23.3%
CN(C)c1ccc(/C=C/c2ccnc3ccc(O)cc23)cc1	.	.	.	7.9%
Nc1[nH]ncc1N=Nc1ccc(Cl)cc1	17.8µM*	i	i	14.5%
CN(CC1COc2ccccc2O1)C(=S)Nc1ccccc1 (configuration not stated)	12.6µM*	i	?	13.9%
CCc1nc2ccc(C(=O)Nc3cc(-c4ccccc4)ccc3OC)cn2c1N(CC)CCN(C)C	8.9%	i	i	-3.8%
CC(C)(C)C(=O)Nc1ccc2c(c1)C(=O)C(=O)c1ccccc1-2	.	.	.	-6.8%
CCn1nc(C)c2c(-c3ccccc3)cc(=O)n(C(C)C(=O)NCCc3ccc(OC)c(OC)c3)c21 (configuration not stated)	15.8µM*	i	i	.
COc1ccc(OCC(=O)Nc2cccc3cccnc23)cc1	12.6µM*	i	i	.
O=C(Nc1ccc(F)c(Cl)c1)c1cc(C2CCCN(C(=O)C3CC3)C2)on1 (configuration not stated)	25.1µM*	i	i	-7.7%
C=CCn1c(SCc2ccc3nonc3c2)nnc1-c1cccs1	17.8µM*	i	i	11.5%
O=C(Nc1ccc(C(F)(F)F)cc1Cl)c1ccc(Cn2cc(Br)cn2)o1	?	i	i	3.8%
Cc1[nH]c2ccccc2c1SCCNC(=O)c1ccccc1F	14.1µM*	i	14.1µM*	.
N#Cc1ccc(OC[C@@H](O)CN2CCC(C(O)(c3ccccc3)c3ccccc3)CC2)cc1	.	i	.	.
CCSC(=O)N1CCN(/[N+]([O-])=N/Oc2ccc([N+](=O)[O-])cc2[N+](=O)[O-])CC1	.	.	.	-59.7%
COc1cccc2cc(S(=O)(=O)c3ccc(F)c(C)c3)c(=O)oc12	-11.6%	i	i	.
